Laboratory results from PubChem BioAssay AID504832 (National Center for Advancing Translational Sciences (NCATS), 2011).
Screen size: about 310,000 compounds; about 18,000 (5.8%) were called active. Where a call stands in place of a potency, no number is given. Inconclusive results (about 22%) are left out. Calls follow the shape of the dose curve; as a rule, active = well fitted inhibition curve with a large enough effect; inconclusive = small, poorly fitted or top-dose-only effect, or another doubt; inactive = no such curve, though single readings can be large or run the other way. The sample as a whole holds a higher share of actives than the screen did.

Test: Primary qHTS for delayed death inhibitors of the malarial parasite plastid, 48 hour incubation
Conditions: P. falciparum luciferase growth in erythrocytes; series mostly up to 28.7 µM
Procedure, shortened: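 Cell-based growth assay: transgenic P. falciparum expressing firefly luciferase, cultured in red cells within RPMI 1640 containing 0.5% w/v Albumax, 24 mM bicarbonate and gentamycin. A drop in luciferase activity indicates inhibition.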
Potency is read from the fitted curve at half-maximal effect.

| SMILES | activity change, negative = inhibition | Potency |
| --- | --- | --- |
| Nc1nc(SCc2cccc(Br)c2)n[nH]1 |  | inactive |
| O=C(CCn1nnc2ccccc21)OCC(=O)c1ccc([N+](=O)[O-])cc1 |  | inactive |
| C/C(=N\NC(=O)c1cccc([N+](=O)[O-])c1)c1cccnc1 |  | inactive |
| Cc1ccc(S(=O)(=O)c2nnn3c2nc(N2CCN(c4ccccn4)CC2)c2ccccc23)cc1 |  | 1.47 µM (active) |
| O=S(=O)(NC1CCCCC1N1CCC(O)CC1)c1ccc(Cl)cc1 (stereo not given) |  | inactive |
| COc1ccc(N2CCN(C(=O)c3ccccc3NC(=O)C3=C(C)OCCS3)CC2)cc1 |  | inactive |
| COc1ccc(Nc2ncnc3sc(C)cc23)cc1 |  | inactive |
| C=CCc1ccccc1OCC(O)CN1CCN(CCO)CC1 (stereo not given) |  | inactive |
| Cc1cc(-c2ccc(C)c(S(=O)(=O)Nc3ccc(S(N)(=O)=O)cc3)c2)on1 |  | inactive |
| COCCn1c(SCC(=O)Nc2ccccc2F)nc2c(c1=O)SCC2 |  | inactive |
| Cn1nc(C(F)(F)F)c(C(=O)Nc2cccc(C(F)(F)F)c2)c1SCc1ccc(Cl)cc1 |  | 1.85 µM (active) |
| COc1ccc(NC(=O)COC(=O)Cn2c(C)nc3ccccc32)cc1OC |  | inactive |
| NS(=O)(=O)c1ccc(CCNC(=O)CNC(=O)Cc2ccccc2)cc1 |  | inactive |
| CCN1/C(=C/C(=S)Nc2ccccc2)Sc2ccccc21 |  | inactive |
| COCCNC(=O)c1onc(CSc2cccc(C)c2)c1C(=O)O |  | inactive |
| COc1ccc(S(=O)(=O)N2CCOCC2)cc1C(=O)NC1CCCCC1 |  | inactive |
| COc1ccc(NC(=O)CCNC(=O)Cn2ccc3ccccc3c2=O)c(OC)c1 |  | inactive |
| CCOC(=O)c1sc2nc(CSc3ccccc3)[nH]c(=O)c2c1C |  | inactive |
| CCn1c(SCc2ccccc2)nc2cc(OC)c(OC)cc2c1=O |  | 10.4 µM (active) |
| O=S1(=O)CCO[C@H]2Cc3ccccc3[C@H]2N1Cc1ccccc1 |  | inactive |
| NS(=O)(=O)c1ccc(CCNC(=O)CN2C(=O)c3ccccc3S2(=O)=O)cc1 |  | inactive |
| CC(Oc1ccc(Br)cc1)C(=O)NCC(c1ccco1)N1CCCCC1 (stereo not given) |  | 11.7 µM (active) |
| COc1cccc(/C=N/Nc2ncc(C(F)(F)F)cc2Cl)c1O |  | 1.04 µM (active) |
| COc1cc(OC)cc(C(=O)Nc2nnc(SCC(=O)NCC3CCCO3)s2)c1 (stereo not given) |  | inactive |
| Cc1cccc(-c2nc(CS(=O)CC(=O)NC(C)CCc3ccccc3)c(C)o2)c1 (stereo not given) |  | inactive |
| CCCC(C)NC(=O)C1CCN(C(=O)C2CC(=O)N(c3ccc(C)cc3)C2)CC1 (stereo not given) |  | inactive |
| c1ccc(C2CCC(N3CCC(N4CCCCC4)CC3)CC2)cc1 (stereo not given) |  | 10.4 µM (active) |

| SMILES | activity change, negative = inhibition | Potency |
| --- | --- | --- |
| COc1cc(NS(=O)(=O)c2ccc(NC(=O)c3ccc([N+](=O)[O-])cc3)cc2)ncn1 |  | inactive |
| CCOc1ccccc1NC(=O)CCS(=O)(=O)c1cccc2nsnc12 |  | inactive |
| CCC(C)NC(=O)C1c2ccccc2C(=O)N1Cc1ccccc1 (stereo not given) |  | inactive |
| Cc1ccc(Cc2nnc(SCC(=O)Nc3ccccc3C)[nH]c2=O)cc1 |  | inactive |
| CN(Cc1cccc2ncccc12)C(=O)CC1C(=O)NCCN1Cc1ccc(F)cc1 (stereo not given) |  | inactive |
| Cc1[nH]c(C)c(S(=O)(=O)N2CCC(C)CC2)c1C(=O)N1CCCC1 |  | inactive |
| CCN(CC(=O)Nc1ccc(S(=O)(=O)N2CCCC2)cc1)CC(=O)Nc1cccc(OC)c1 |  | inactive |
| COc1ccc(-c2nnc3n2CCCCC3)cc1 |  | inactive |
| O=C1C=C(c2cccc(Cl)c2O)C[C@@H](c2ccc(F)cc2)C1 |  | 2.08 µM (active) |
| Cc1cc(C)n(-c2nc(C(F)(F)F)nc3ccccc23)n1 | 31.4% [at 5.75 µM] (inactive) |  |
| CCOC(=O)c1c(NC(=O)C2CCN(S(=O)(=O)c3ccc(Cl)cc3)CC2)sc2c1CCCC2 |  | 8.28 µM (active) |
| Cc1cc(C)c(-c2csc(NC(=O)CCCc3nc4ccccc4c(=O)[nH]3)n2)c(C)c1 |  | 0.131 µM (active) |
| Cn1c2cc(B(O)O)sc2c2cnn(Cc3ccccc3F)c(=O)c21 |  | 10.4 µM (active) |
| CCCCNC(=O)CN1C(=O)NC(Cc2ccccc2)(Cc2ccccc2)C1=O |  | inactive |
| CCOC(=O)c1c(-c2ccc(C)cc2)csc1/N=C(\C)C1=C(O)c2ccccc2C1=O |  | inactive |
| NC(=O)NC(=O)C(OC(=O)CCNS(=O)(=O)c1ccccc1)c1ccccc1 (stereo not given) |  | inactive |
| CC1(NC(=O)CCS(=O)(=O)c2ccc(Cl)cc2)CCS(=O)(=O)C1 (stereo not given) |  | inactive |
| Cc1nn(-c2ccccc2)c(C)c1NC(=O)COC(=O)Cc1ccccc1 |  | inactive |
| CCN(c1ccccc1)S(=O)(=O)c1cc2c(cc1C)n(C)c(=O)c(=O)n2C |  | inactive |
| O=C(COC(=O)c1ncc(Cl)c(Cl)c1Cl)NNC(=O)c1ccccc1 |  | inactive |
| CCCCc1ccc(NC(=S)NCCCN2CCOCC2)cc1 |  | inactive |
| COc1ccc(O)c(/C=N/N=C/c2cccc([N+](=O)[O-])c2)c1 |  | inactive |
| N#CCCN(C(=O)COC(=O)C1CCN(c2ccc(C(F)(F)F)cn2)CC1)c1ccc(F)cc1 |  | inactive |
| Cc1ccc(C(=O)CSc2nnc(Cn3nnc4ccccc43)n2C)cc1 |  | inactive |
| O=C(NC(Cc1ccc(O)cc1)C(=O)O)/C(=C/c1ccccc1)NC(=O)c1ccccc1 (stereo not given) |  | inactive |
| Nc1ccccc1SC(C[N+](=O)[O-])c1ccccc1 (stereo not given) |  | 4.15 µM (active) |
| Cc1occc1-c1nnc(SCC(=O)NC2(C#N)CCCC2)n1C |  | inactive |

| SMILES | activity change, negative = inhibition | Potency |
| --- | --- | --- |
| COc1ccc(CCN(C(=O)COc2ccccc2)c2nc(-c3ccccc3)cs2)cc1OC |  | 10.4 µM (active) |
| Nc1nc(Nc2ccccc2)nc(NCCO)c1[N+](=O)[O-] |  | inactive |
| Cc1nnc(SCc2ccc(C(=O)c3ccc(Cl)cc3)o2)n1-c1ccccc1 |  | 14.7 µM (active) |
| COc1cc(C2C(C(=O)c3ccco3)=C(O)C(=O)N2c2cc(C)on2)ccc1OCc1ccccc1 (stereo not given) |  | inactive |
| COc1ccc(NC(=O)Cn2nnc(C(=O)NCCc3ccc(OC)c(OC)c3)c2N)cc1 |  | inactive |
| COc1ccc(NS(=O)(=O)c2ccc3oc(SCC(N)=O)nc3c2)cc1 |  | inactive |
| COc1ccc(N2CCN(C(=O)C3CCN(C(=O)c4ccccc4Cl)CC3)CC2)cc1 |  | inactive |
| CN1C(C(=O)NCC2CC2)CC2Cn3c(nc4ccccc43)C21 (stereo not given) |  | inactive |
| CCOCC(=O)Nc1sc2c(c1C(=O)OCC)CCCC2 |  | inactive |
| Cc1cc(C)cc(C(=O)NCCN2CCOCC2)c1 |  | inactive |
| CCN(c1ccccc1)S(=O)(=O)c1cccc(C(=O)NCc2ccccc2CN2CCOCC2)c1 |  | 13.1 µM (active) |
| CC1c2nc3ccccc3n2C(CC(=O)NCCCN2CCOCC2)C(=O)N1Cc1ccccc1 (stereo not given) |  | inactive |
| O=C(NCc1nnc(SCC(=O)N2CCCCCC2)o1)c1ccc(F)cc1 |  | inactive |
| CC(=O)OC(COc1ccc(F)cc1)Cn1cnc2ccccc21 (stereo not given) |  | inactive |
| COc1cccc(-c2ccc3c(c2)S(=O)(=O)c2cccc(C(=O)O)c2C3=O)c1OC |  | inactive |
| O=c1ccc(-c2ccc(S(=O)(=O)Nc3ccccc3)o2)n[nH]1 |  | inactive |
| O=C(NCc1ccccc1CN1CCCC1)c1cccc(S(=O)(=O)Nc2ccc(F)cc2)c1 |  | 13.1 µM (active) |
| O=C(CN1C(=O)NC2(CCCCC2)C1=O)N1CCN(C(=O)c2cccs2)CC1 |  | inactive |
| Cc1ccc(NC(=O)Cc2nc(COC(=O)C(C)NS(=O)(=O)c3ccc(C)cc3)cs2)cc1 (stereo not given) |  | inactive |
| O=C(CCl)NNc1nc(-c2ccccc2)c2cc(Cl)ccc2n1 |  | inactive |
| O=C(CC1C(=O)NCCN1C(=O)c1ccc([N+](=O)[O-])cc1)Nc1cccc(Cl)c1 (stereo not given) |  | inactive |
| CCOC(=O)c1c(C)[nH]c(C)c1S(=O)(=O)N(C)CC(=O)Nc1ccccc1C |  | inactive |
| O=C(CC1C(=O)NCCN1CC(c1ccccc1)c1ccccc1)NCC1CCOCC1 (stereo not given) |  | inactive |
| CN(C(=O)CSc1nnc(-c2ccc(C(C)(C)C)cc2)n1C)C1CCS(=O)(=O)C1 (stereo not given) |  | inactive |
| CC(C)C(NS(=O)(=O)c1cccs1)C(=O)Nc1nc(C(C)(C)C)cs1 (stereo not given) |  | 11.7 µM (active) |
| COCC(=O)N1CCCC(C(=O)c2ccc(C(F)(F)F)cc2)C1 (stereo not given) |  | inactive |
| COc1ccc(CNC(=O)c2cc(=O)c3c(C)cc(C)cc3o2)cc1 |  | inactive |

| SMILES | activity change, negative = inhibition | Potency |
| --- | --- | --- |
| Cn1ccc(=Nc2ccc(NC(=O)c3ccc(N=c4ccn(C)c5ccc([N+](=O)[O-])cc45)cc3)cc2)cc1 |  | 0.233 µM (active) |
| COC(=O)c1ccc(NC(=O)CSc2nncn2-c2cccnc2)cc1 |  | inactive |
| CNC(=O)O/N=C(\N)Cc1csc2ccc(Cl)cc12 |  | 3.7 µM (active) |
| CC1CCCC(NC(=O)c2cc(S(=O)(=O)N3CCCCC3)ccc2Cl)C1C (stereo not given) |  | 13.1 µM (active) |
| CCCc1cc(-c2n[nH]c(=S)n2Cc2ccccc2)cs1 |  | inactive |
| Cc1cc(Nc2ccc(Cl)cc2)nc(N2CCOCC2)n1 |  | inactive |
| CCOC(=O)c1cc(=O)c2ccc(OCc3ccccc3)cc2o1 |  | inactive |
| COCCOC1CCN(C(=O)c2ccc(OC)c(OC3CCN(C(C)C)CC3)c2)CC1 |  | inactive |
| O=C(CN1C(=O)CSC1=O)N1CCCC(Nc2ccc(F)cc2)C1 (stereo not given) |  | inactive |
| CC(C)c1c(C(=O)N/N=C/c2ccc(-c3ccccc3)cc2)nnn1-c1nonc1N |  | inactive |
| O=C1C2CCCN2C(=O)N1CCCCN1CCN(c2cccc(C(F)(F)F)c2)CC1 (stereo not given) |  | inactive |
| COc1cc(NC(=O)c2cccs2)ccc1NC(=O)c1ccccc1Cl |  | inactive |
| CC(C)(C)Nc1nc(-c2ccccn2)nc2ccccc12 |  | 2.94 µM (active) |
| COc1cc(NC(=O)c2ccc(-c3csc(C)n3)cc2)c(OC)cc1Cl |  | inactive |
| CN(C)/C=C/C(=O)c1ccccc1F |  | inactive |
| COc1ccc(C(=O)CCc2ccccc2O)c(OC)c1 |  | inactive |
| COc1cc2c(C(=O)O)c(C)n(C)c2c2ccccc12 | 15.4% [at 0.00184 µM] (inactive) |  |
| Cn1nc(C(F)(F)F)c2cc(NC(=O)OCC(C)(C)C)sc21 |  | 2.33 µM (active) |
| Cc1c(Cl)cccc1NC(=S)NCC(O)c1ccccc1 (stereo not given) |  | inactive |
| COC(=O)c1noc(C)c1-c1ccnn1C(=O)c1ccc(Cl)cc1 |  | inactive |
| CCOC(=O)c1ccccc1NS(=O)(=O)c1ccc(OC)cc1 |  | inactive |
| COc1ccc(C2CC(c3ccc([N+](=O)[O-])cc3)=NN2C(C)=O)cc1 (stereo not given) |  | inactive |
| O=C(Nc1ccc(Cl)cc1)Nc1ccc(Oc2cccnc2)nc1 |  | inactive |
| COc1cccc(N2CC(NC(=O)c3ccc4ccccc4c3)CC2=O)c1 (stereo not given) |  | inactive |
